Screening results from PubChem BioAssay.
Only some compounds are listed: those with a hit (about 4.2% of all), similar ones and a draw of the others.
Mtb betalactam: beta-lactam sensitization of Mtb H37Rv; M. tuberculosis H37Rv growth with meropenem, percent inhibition; inhibition, % at 25 µM; 0.27% of 330,000 active; call rule not given here;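 note: growth measured after seven days incubation then overnight dye step; 0% = bacteria only wells and 100% = bacteria with antibiotic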
CCHF vOTU inh: CCHFV vOTU protease inhibition; Pep-AMC fluorescence; inhibition, % at 11.5 µM; 0.55% of 370,000 active; AID 651958; note: 0% = vehicle wells with enzyme and 100% = no enzyme wells
Mtb FBA inh: inhibitors of M. tuberculosis fructose-bisphosphate aldolase; P9WQA3; purified M. tuberculosis FBA, fluorescence read-out; inhibition, % at 1 µM; 2.3% of 360,000 active; AID 588726; in the data active = inhibition above about 27%;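 note: 0% = vehicle and 100% = reference inhibitor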
GDH-TPI counter: counter-screen for M. tuberculosis FBA inhibitors: GDH-TPI coupled enzymes; GDH-TPI coupled enzyme counterscreen, NADH absorbance; inhibition, % at 4.8 µM; 1.2% of 360,000 active;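 note: 0% = DMSO wells and 100% = wells lacking the enzyme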
RecA splice inh: blocks M. tuberculosis RecA intein splicing; P9WHJ3; cell-free RecA intein splicing, fluorescence; inhibition, % (test concentration not listed); 0.75% of 290,000 active; AID 2221; in the data active = inhibition above about 30%; inconclusive = no clear call, values can overlap the other calls;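 note: 0% = vehicle wells and 100% = reference inhibitor control wells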
* hit, by the source's call; i = inactive; ? = inconclusive; nt = no result shown; + = active, no number. Cut-off read from the data, not from the text of the source, unless noted: active = inhibition above about 30%; inactive = the rest.

SMILES	Mtb betalactam	CCHF vOTU inh	Mtb FBA inh	GDH-TPI counter	RecA splice inh
Oc1[nH]c2ccc(Br)cc2c1N=NC(=S)Nc1ccc(F)cc1	1	9	-9	25	20
COc1ccc(/C=C/c2nnc(NC(=O)C(C)(C)C)s2)cc1	58	-1	9	52*	-4
COc1ccc(S(=O)(=O)N2CCN(Cc3ccc4c(c3)OCO4)CC2)cc1	2	7	-1	6	-4
COc1ccc(C2C3=C(CCCC3=O)N(CC(=O)O)C3=C2C(=O)CCC3)cc1Cl	-3	-148	178*	0	-416
COc1ccc(OC)c2c1CCC1(C2)NC(=O)NC1=O (configuration not stated)	nt	3	-2	nt	nt
Cc1ccccc1S(=O)(=O)Nc1nc2ccccc2nc1N1CCc2ccccc2C1	-3	0	11	10	3
Fc1ccc(C2=CC(c3ccco3)n3ncnc3N2)cc1 (configuration not stated)	-4	nt	113*	19	-126
O=c1[nH]c(-[n+]2ccc3ccccc3c2)c(/C=N/N=C(\[O-])c2ccccc2)s1	11	13	3	31*	2
CCCN1CCCCC(NC(=O)c2ccccc2OC)C1=O (configuration not stated)	nt	-8	nt	nt	nt
NS(=O)(=O)c1ccc(N2N=C(c3ccccc3)CC2c2cccc(F)c2)cc1 (configuration not stated)	-1	-315	+	15	-13
COc1cccc(OC)c1C(=O)Nc1nc2ccc(S(C)(=O)=O)cc2s1	6	9	13	3	0
CCOC(=O)c1cn2nc(Oc3ccccc3)ccc2n1	-7	-3	6	-5	-1
Cc1noc(NS(=O)(=O)c2ccc(NC(=O)c3cnc4n(c3=O)CCS4)cc2)c1C	30	0	-4	34*	-1
COc1cc(C(=O)NN=C2c3ccccc3-c3ccccc32)cc(OC)c1OC	nt	4	nt	nt	nt
N#C/C(=C/c1ccc(Br)o1)C(N)=O	1	14	0	45*	1
COc1ccc2c(C#CCCO)c(-c3ccc(S(C)(=O)=O)cc3)sc2c1	2	-177	+	29	nt
CN1CCCN(C(=O)C2CCN(c3ncnc4c3sc3cccc(F)c34)CC2)CC1	nt	-2	nt	nt	nt
FC(F)(F)c1cc(-c2cccs2)nc2cc(-c3ccccc3)nn12	-3	5	4	13	-52
O=S(=O)(c1ccc(F)cc1)n1c(CN2CCOCC2)nc2ccccc21	nt	2	nt	nt	nt
COc1ccc(N2C(=O)C(Cl)=C(NCc3ccccc3)C2=O)cc1	33	11	4	3	36*
CCc1cc(=O)oc2c(CN3CCCC3)c(O)c(Cl)cc12	-12	-303	+	26	-81
Cc1nn(C(=O)c2cc3sccc3[nH]2)c(C)c1C	2	4	-1	35*	4
Cn1cccc1C(=O)N1CCN(S(=O)(=O)c2cccc3ccccc23)CC1	nt	-6	nt	nt	nt
CCN(CC)c1ccc(/C=N/NC(=O)c2ccco2)cc1	-1	19	-2	43*	-2
ClC(Cl)(Cl)c1nc2ccccc2n2nncc12	8	9	-6	-3	55*
SMILES	Mtb betalactam	CCHF vOTU inh	Mtb FBA inh	GDH-TPI counter	RecA splice inh
N#Cc1c(C(F)(F)F)cc(-c2ccc(Cl)cc2)[nH]c1=O	7	-259	177*	4	-38
CCCCNC(=O)c1cc2c(=O)n3cccc(C)c3nc2n(Cc2ccncc2)c1=N	-5	-187	151*	-1	i
COc1ccc(/C=N/Nc2nonc2N)cc1OC	49	8	3	24	-2
CCc1cc2c3c(c(=O)oc2cc1OC(C)C(=O)O)CCCC3 (configuration not stated)	2	-81	159*	16	0
C=CCOc1ccc(/C=N/NC(=O)C(=O)Nc2ccccn2)cc1OC	87	8	0	29	0
NC(=O)c1ccc(NC(=O)c2ccc(CN3CCOCC3)cc2)cc1	8	-2	-2	-2	0
CCOCCn1c(=NC(=O)c2cc3ccccc3oc2=O)sc2cc(S(N)(=O)=O)ccc21	7	-9	-1	46*	6
COc1ccc(C(=O)/C=C/Nc2cc(C)on2)cc1	0	9	0	41*	-3
N#C/C(=C\c1ccccc1[N+](=O)[O-])C(=O)NCc1ccccc1	0	0	-4	0	12
C=CCN1C(=O)[C@H](CC(=O)N2CCCC2)[C@@]2(C(=O)OCC)CCCC=C12	nt	3	nt	nt	nt
CC(C)C[C@H](NC(=O)c1ccc(Cl)c(Cl)c1)C(=O)N1CCC[C@H]1C(=O)NCc1ccccc1	nt	10	nt	nt	nt
COc1ccccc1-c1coc2c(CN(C)C)c(O)ccc2c1=O	2	-176	188*	22	nt
CCCCN1C(=O)N2Cc3cc(OC)ccc3C2CS1(=O)=O (configuration not stated)	nt	-3	nt	nt	nt
CC1CCCC(C)N1CCCNC(=O)c1cc2c(s1)-c1ccccc1OC2 (configuration not stated)	6	-382	+	25	-22
COc1cccc(NS(=O)(=O)c2ccc3c(c2)CCCN3C(C)=O)c1	-1	11	0	11	0
O=C(C(=O)N1CCOCC1)c1cn(Cc2ccc(F)cc2)c2ccccc12	-1	9	-4	32*	0
C=CCn1c(N)c(C(=O)OCCC)c2nc3ccccc3nc21	-6	-205	175*	17	-103
CC(=O)C1=C(O)C(=O)N(CCO)C1c1ccccc1 (configuration not stated)	0	-3	1	47*	-3
Brc1ccc(Oc2ccc(Br)cc2Br)c(Br)c1	8	1	-4	-6	nt
CN(C)c1ccc(/C=C(/NC(=O)c2ccccc2)C(=O)NCCCn2ccnc2)cc1	62	nt	-4	33*	-4
NC(=S)N/N=C/c1c[nH]c2ccccc12	96	14	-1	56*	0
CCOC(=O)c1ccc(NC(=O)CC2S/C(=N/N=C/c3c[nH]c4ccccc34)NC2=O)cc1 (configuration not stated)	6	18	-3	32*	0
COc1ccc(C2C3=C(CCCC3=O)N(CC(=O)O)C3=C2C(=O)CCC3)cc1Br	nt	-139	135*	7	nt
N#Cc1c(-c2cccc(Br)c2)cc(-c2cccnc2)nc1N	5	-95	131*	16	-5
CCOc1ccc(/C=C2\SC(N3CCCCC3)=NC2=O)cc1	5	6	2	48*	5
SMILES	Mtb betalactam	CCHF vOTU inh	Mtb FBA inh	GDH-TPI counter	RecA splice inh
COc1ccc(S[C@]2(C(=O)N3CCOCC3)CC(=O)N(c3ccc(C#N)cc3)[C@@H]2c2ccc(OC)cc2)cc1	nt	-1	nt	nt	nt
CCCCNC(=O)C[C@H]1C(=O)N(Cc2ccc(OC)cc2)C2=CCCCC[C@@]21C(=O)OC	nt	0	nt	nt	nt
Cc1sc2nc(COC(=O)CNC(=O)c3ccc(F)cc3Cl)[nH]c(=O)c2c1C	nt	1	nt	nt	nt
O=C(Nc1cccc(Cl)c1)C1=CC=CN2CCS(=O)(=O)N=C12	-7	8	0	30	nt
OC1(C#Cc2c(-c3ccsc3)oc3ccc(N4CCOCC4)cc23)CCCCC1	-5	-21	24	17	6
N#CC1=C(N)C(C#N)(C#N)[C@H](c2c(F)cccc2F)[C@H]2CC3(CC=C12)OCCO3	2	-5	1	8	35*
